Shown is part of a subset that was picked to be rich in hits.
Lamin A splicing – changes lamin A minigene splicing in HeLa cells; 200,000 compounds, 0.01% hits; Potency, µM (highest dose often 46.1 µM), inactives show at the top dose ratio change, negative = inhibition, usual class: inhibitors; AID 1487; HeLa LMNA splicing GFP/RFP minigene ratio, 48 h; active = well fitted inhibition curve with a large enough effect in the signal ratio, with a control signal flat, not every such curve was filed as active; inconclusive = small, poorly fitted or top-dose-only effect, or effect the other way, or a change in a side signal; the % refers to the signal ratio; also: potency is read from the fitted curve at half-maximal effect
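S3 HeLa cells stably expressing lamin A-EGFP splicing minigene plus DsRed2, 600 cells/well, 48 h compound exposure at 37C. Laser-scanning cytometry; analysed as GFP (500-530 nm)/RFP (575-640 nm) total intensity ratio; 0.5% DMSO vehicle.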
PNC inhibitor – inhibitors of perinucleolar compartment assembly | PC3M PTB-GFP, PNC prevalence imaging, 16 h; active compounds read low | activity change (PNC), negative = inhibition, % at 10 µM | 140,000 compounds, 3.1% hits | AID 2417;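 active = readout at or below -70, meaning at least 70% loss of cells showing the perinucleolar compartment, a nuclear body marking cancer cells; inconclusive = readout between -30 and a set limit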;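 also: plate controls were DMSO wells for no effect and camptothecin positive control wells for full effect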
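Compounds are pinned in duplicate onto adhered PC3M cells stably expressing GFP-tagged PTB and incubated 16 h at 37 C. Cells are then fixed, nuclei stained with Hoechst, and PNC-positive cells counted.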
IMPase inh – IMPase inhibition in cells; CHO-M1 cells, IP1 accumulation, HTRF TR-FRET ratio; inhibition (IP1 accumulation), % at 46.1 µM; 120,000 tested, under 10 active; AID 901; active = well fitted curve in the direction sought with a large enough effect in the signal ratio, not every such curve was filed as active; inconclusive = small, poorly fitted or top-dose-only effect, or a change in a side signal; inactive = no such curve, though single readings can be large or run the other way; the % refers to the signal ratio;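 also: cells stimulated with carbachol in lithium chloride buffer; plate controls were DMSO basal wells for no effect and reference inhibitor wells for full effect; higher means more IMPase inhibition seen as more IP1 and lower FRET ratio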
Target sequence (P97697 whole entry, looked up): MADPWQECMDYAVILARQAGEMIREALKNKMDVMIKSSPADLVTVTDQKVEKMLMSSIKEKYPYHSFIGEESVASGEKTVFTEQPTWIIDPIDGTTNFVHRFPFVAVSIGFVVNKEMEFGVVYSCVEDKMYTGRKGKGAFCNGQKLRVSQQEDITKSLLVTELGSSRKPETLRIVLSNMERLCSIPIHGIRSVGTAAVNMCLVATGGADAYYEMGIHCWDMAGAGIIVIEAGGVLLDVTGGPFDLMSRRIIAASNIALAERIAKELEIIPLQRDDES
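Elevated IP1 in lysates lowers TR-FRET signal (665/620 ratio and 620 channel reported). Cells were CHO-M1, given carbachol (50 uM as added) plus 50mM LiCl, pH 7.4, 30 min, 37C; compounds titrated up to 46 uM; AC50 by Hill equation.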
The depositor's hits bear a star; [ ] = dose if it differs, or a comment. Unless noted, % is scaled to controls: 0 for no effect and ±100 for the full control effect.

`CCOc1ccc(C(=O)Nc2ccc3oc(-c4cccnc4)nc3c2)cc1` gave IMPase inh 7.
`COc1cccc(NC(=O)C(C#N)Cc2ccncc2)c1` (stereo not given) gave Lamin A splicing 0%, PNC inhibitor 29 and IMPase inh -2.
`OC(c1cccs1)(c1cccs1)C1C[N+]2(CF)CCC1CC2` (stereo not given) gave Lamin A splicing -4%, PNC inhibitor -98* and IMPase inh 16[1.84 µM].
For O=C(CCc1ccccc1)Nc1cc2c(cc1Cl)OCCO2 the results were Lamin A splicing -10% and PNC inhibitor -109*.
Screening CN(Cc1cccs1)CC(O)COCc1ccco1 (stereo not given) returned Lamin A splicing -9%, PNC inhibitor -4 and IMPase inh -8.
For CCOC(=O)c1sc(/N=C/N(C)C)nc1C the results were Lamin A splicing 9% and PNC inhibitor 30.
For CCN(CC)c1ccc(C=Nc2ccc(C#N)cc2)c(O)c1 the results were Lamin A splicing 8%, PNC inhibitor 26 and IMPase inh 3.
`Cc1cc(C)n2nc(C(=O)OCC(=O)Nc3ccc4c(c3)OCO4)nc2n1` gave Lamin A splicing 16%, PNC inhibitor -94* and IMPase inh 1.
For Cc1ccc2nc(CSc3nnc(NC(=O)COc4ccccc4)s3)cc(=O)n2c1 the results were Lamin A splicing -2%[46 µM].
For CCc1ccc(S(=O)(=O)/N=C2/C=C(Sc3ncn[nH]3)C(=O)c3ccccc32)cc1 the results were Lamin A splicing inconclusive and PNC inhibitor -123*.
COC(=O)C(C(=O)Nc1ccc(OC)cc1)C1CCCCCC1 (stereo not given) was read as Lamin A splicing -19%, PNC inhibitor -81* and IMPase inh -8.
`Cc1ccc(C(=O)NC(C)C(c2cccs2)N2CCCC2)s1` (stereo not given) gave Lamin A splicing -4%[46 µM].
Screening Cc1ccc(C)c(Cc2c(C)nc3c(C(=O)NCc4ccc5c(c4)OCO5)cnn3c2C)c1 returned Lamin A splicing -19%, PNC inhibitor -92* and IMPase inh 2.
For CCN(CCNC(=O)C1CCN(S(=O)(=O)c2cccc3cccnc23)CC1)c1ccccc1 the results were Lamin A splicing -11%, PNC inhibitor -25 and IMPase inh 1.
For Cc1cc(C)n2nc(C(=O)OCC(=O)Nc3ccc4c(c3)OC(F)(F)O4)nc2n1 the results were Lamin A splicing 2%, PNC inhibitor 13 and IMPase inh 8.
COc1ccc(C2C(=O)N(C3CCC(C)CC3)CC(=O)N2CCc2ccccc2)cc1OC (stereo not given) was read as Lamin A splicing -8%[46 µM].
`C=CCn1c(COc2ccc(Cl)cc2)nnc1SCC(=O)Nc1ccc(S(N)(=O)=O)cc1` gave Lamin A splicing 10% and PNC inhibitor -114*.
Screening CCOC(=O)c1cc(-c2ccccc2)n(CC(=O)Nc2cccc(OC)c2)c1C returned Lamin A splicing -3% and PNC inhibitor inconclusive.
Fc1ccc2[nH]c3c(N4CCN(c5ccccc5)CC4)ncnc3c2c1 was read as Lamin A splicing inconclusive, PNC inhibitor -126* and IMPase inh 24.
O=C(Cn1cnc2scc(-c3ccccc3)c2c1=O)N1CCOCC1 was read as Lamin A splicing 6%, PNC inhibitor 11 and IMPase inh 12.
Screening COc1ccc(S(=O)(=O)N2CCN(c3ccc(C)cc3C)CC2)cc1OC returned Lamin A splicing inconclusive, PNC inhibitor -83* and IMPase inh 4.
Screening CC(=O)Nc1ccc(N=Nc2ccccc2)cc1 returned Lamin A splicing -4% and PNC inhibitor -19.
`CCC(CO)NCCNC(CC)CO` (stereo not given) gave Lamin A splicing inconclusive, PNC inhibitor inconclusive and IMPase inh 1.
For CCOc1ccccc1C(=O)Nc1ccccc1C(N)=O the results were Lamin A splicing 2%, PNC inhibitor -10 and IMPase inh 14.
COc1ccc(N2CCN(C(=S)Nc3cc(C)cc(C)c3)CC2)cc1 was read as Lamin A splicing 3%, PNC inhibitor -106* and IMPase inh -7.
`Cc1cc(C)cc(OCCSc2nc3ccc(NC(=O)c4ccc5c(c4)OCO5)cc3s2)c1` gave Lamin A splicing 29%[46 µM].
Screening COc1ccc(-c2cc3c(=O)n(CC(=O)Nc4ccccc4C(F)(F)F)ccn3n2)cc1OC returned Lamin A splicing -3%[46 µM].
For S=C(N/N=C/c1ccccc1)N1CCOCC1 the results were Lamin A splicing 9% and PNC inhibitor 42.
Screening Cc1ccc(C(=O)COC(=O)c2cnccn2)cc1 returned Lamin A splicing -3%, PNC inhibitor -102* and IMPase inh 0.
Screening COc1ccc(-c2nc(C(N)=O)c3[nH]c(=O)n(-c4cccc(Cl)c4)c3n2)cc1OC returned Lamin A splicing inconclusive, PNC inhibitor -15 and IMPase inh 4.
CCCOC(=O)Nc1ccc(C(N)=O)cc1 was read as Lamin A splicing 4%, PNC inhibitor inconclusive and IMPase inh -3.
`CC(=O)N1CCCc2cc(S(=O)(=O)N3CCC(C(=O)NC4CCC(C)CC4)CC3)ccc21` (stereo not given) gave Lamin A splicing -12%[46 µM].
For CS(=O)(=O)CCC(C(=O)OCc1ccc(Br)cc1)N1C(=O)c2ccccc2C1=O (stereo not given) the results were Lamin A splicing -8%, PNC inhibitor 9 and IMPase inh 2.
For Cc1ccc(NC(=O)CSc2nc(C)cc(C)c2C(=O)Nc2cccc(C)c2)cc1 the results were Lamin A splicing -5%[46 µM].
Screening CC(C)(C)OC(=O)N1CCC[C@H]1c1nnc(SCc2ccc(Cl)cc2Cl)o1 returned Lamin A splicing inconclusive, PNC inhibitor 34 and IMPase inh 20.
Screening CCOc1ccccc1NC(=O)CN1Cc2ccccc2C1=O returned Lamin A splicing -1%[46 µM].
Screening Nc1ncnc(Nc2ccc(F)cc2)n1 returned Lamin A splicing 8% and PNC inhibitor -91*.
Screening CCc1nnc2c3ccccc3nc(Nc3cc(C)cc(C)c3)n12 returned IMPase inh 7.
`COc1ccc(NC(=O)CSc2nc3nc(C)c(Cc4ccc(C)cc4)c(C)n3n2)cc1OC` gave Lamin A splicing -1%[46 µM].
`Cc1cc(=O)oc2cc(NC(=O)c3cc4ccccc4o3)ccc12` gave Lamin A splicing -6%, PNC inhibitor 30 and IMPase inh -2.
COC(=O)c1cn(Cc2cccc(C)c2)nn1 was read as Lamin A splicing 7% and PNC inhibitor -9.
For Cc1ccc(NCCCCO)cc1C the results were Lamin A splicing 22%[9.22 µM].
Screening Cc1c(O)nc(SCC(=O)Nc2ccc3c4c(cccc24)CC3)n(-c2ccccc2)c1=O returned Lamin A splicing inconclusive and PNC inhibitor -113*.
`O=C(NNC(=O)c1ccccc1O)c1ccco1` gave Lamin A splicing -1%[9.22 µM].
For COc1ccc(C(c2nnnn2CC2CCCO2)N2CCN(c3ccc(F)cc3)CC2)cc1 (stereo not given) the results were Lamin A splicing 6%, PNC inhibitor -86* and IMPase inh -6.
Screening Cc1nn(-c2ccccc2)c(N)c1N=Nc1ccc(Cl)cc1 returned Lamin A splicing -4%, PNC inhibitor -93* and IMPase inh 15.
For CCCc1nc2ccccc2c2nc(N)nn12 the results were Lamin A splicing 0%, PNC inhibitor 10 and IMPase inh -7.
COc1ccc(NC(=O)/C(C#N)=C/c2ccc(Br)o2)cc1 was read as Lamin A splicing -20%, PNC inhibitor -1 and IMPase inh -7.
